# PubChem BioAssay (EPA / NIEHS)
# Inconclusive results are not listed. Active and inactive are the calls of the source. Rule for the calls: active = hit-call score of the fitted dose curve at least 0.9, where 1 is the maximum; inconclusive = response in the unintended direction; inactive = score below 0.9.
# Key:
# [1] = biological target: guinea pig Opioid, Kappa 1 Receptor (OpiateK), OPRK1 (gene 100135587) (UniProt P41144); assay: NVS_GPCR_gOpiateK: NovaScreen (NVS) G Protein-Coupled Receptor Assay for guinea pig Opioid, Kappa 1 Receptor (OpiateK) (AID 2283252);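 note: radioligand displacement from kappa opioid receptor in guinea pig cerebellar membranes; active means reduced radioligand binding relative to DMSO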
# guinea pig Opioid, Kappa 1 Receptor (OpiateK), OPRK1 (gene 100135587), sequence (P41144 whole entry, looked up): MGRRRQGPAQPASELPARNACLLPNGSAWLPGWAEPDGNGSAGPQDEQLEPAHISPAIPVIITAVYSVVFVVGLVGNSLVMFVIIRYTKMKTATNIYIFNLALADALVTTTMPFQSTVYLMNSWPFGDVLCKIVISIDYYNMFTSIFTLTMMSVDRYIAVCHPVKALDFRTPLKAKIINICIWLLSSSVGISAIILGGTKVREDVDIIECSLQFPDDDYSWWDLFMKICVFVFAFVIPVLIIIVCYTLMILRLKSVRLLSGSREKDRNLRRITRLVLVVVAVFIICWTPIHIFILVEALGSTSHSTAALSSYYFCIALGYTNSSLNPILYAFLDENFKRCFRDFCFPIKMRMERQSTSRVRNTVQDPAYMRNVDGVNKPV
# In short: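 Signal is scintillation counts of filter-trapped radioligand bound to guinea pig cerebellar membrane receptor, measured 2 hours post-dosing. Activity is loss of binding versus DMSO, first at 25 uM in duplicate, then as concentration series for actives.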
# [2] = biological target: Adenosine receptor A1 (Bos taurus) (UniProt P28190); assay: NVS_GPCR_bAdoR_NonSelective: NovaScreen (NVS) G Protein-Coupled Receptor Assay for bovine Adenosine Receptor (AdoR), Non-selective Binding (AID 2283244)
# Adenosine receptor A1 (Bos taurus), sequence (P28190 whole entry, looked up): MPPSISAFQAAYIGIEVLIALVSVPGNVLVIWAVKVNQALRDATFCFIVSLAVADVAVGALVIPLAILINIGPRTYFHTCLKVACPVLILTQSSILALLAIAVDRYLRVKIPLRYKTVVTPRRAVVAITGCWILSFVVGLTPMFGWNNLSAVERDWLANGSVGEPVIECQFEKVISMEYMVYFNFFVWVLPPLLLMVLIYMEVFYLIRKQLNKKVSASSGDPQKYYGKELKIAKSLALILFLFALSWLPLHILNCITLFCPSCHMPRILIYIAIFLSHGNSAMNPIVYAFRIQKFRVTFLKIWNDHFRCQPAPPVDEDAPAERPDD
# In short: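 Bovine striatal membranes, radioligand displacement binding, 1 h after dosing, filter-based scintillation counting. Screened in duplicate at 25 uM, then concentration-response up to 50 uM; loss of specific binding relative to DMSO.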
# [3] = biological target: human Adenosine A1 Receptor (AdoRA1), ADORA1 (gene 134) (UniProt P30542); assay: NVS_GPCR_hAdoRA1: NovaScreen (NVS) G Protein-Coupled Receptor Assay for human Adenosine A1 Receptor (AdoRA1) (AID 2283254)
# human Adenosine A1 Receptor (AdoRA1), ADORA1 (gene 134), sequence (P30542 whole entry, looked up): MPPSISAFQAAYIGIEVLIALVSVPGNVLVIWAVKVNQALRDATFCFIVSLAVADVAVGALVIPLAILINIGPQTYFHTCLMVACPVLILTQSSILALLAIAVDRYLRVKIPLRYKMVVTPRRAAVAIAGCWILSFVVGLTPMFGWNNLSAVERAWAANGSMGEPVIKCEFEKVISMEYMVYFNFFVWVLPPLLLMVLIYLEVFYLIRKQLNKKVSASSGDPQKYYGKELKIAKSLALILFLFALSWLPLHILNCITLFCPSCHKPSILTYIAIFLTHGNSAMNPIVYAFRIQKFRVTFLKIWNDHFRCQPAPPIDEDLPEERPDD
# In short: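 Membranes from human cortical tissue were incubated with radioligand and test chemical for 1 hour, then filtered and counted. Activity was taken as signal loss relative to DMSO, screened at 25 uM in duplicate before concentration-response follow-up.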
# [4] = biological target: human Serotonin, 5-Hydroxytryptamine Receptor 2A (5HT2A), HTR2A (gene 3356) (UniProt P28223); assay: NVS_GPCR_h5HT2A: NovaScreen (NVS) G Protein-Coupled Receptor Assay for human Serotonin, 5-Hydroxytryptamine Receptor 2A (5HT2A) (AID 2283249)
# human Serotonin, 5-Hydroxytryptamine Receptor 2A (5HT2A), HTR2A (gene 3356), sequence (P28223 whole entry, looked up): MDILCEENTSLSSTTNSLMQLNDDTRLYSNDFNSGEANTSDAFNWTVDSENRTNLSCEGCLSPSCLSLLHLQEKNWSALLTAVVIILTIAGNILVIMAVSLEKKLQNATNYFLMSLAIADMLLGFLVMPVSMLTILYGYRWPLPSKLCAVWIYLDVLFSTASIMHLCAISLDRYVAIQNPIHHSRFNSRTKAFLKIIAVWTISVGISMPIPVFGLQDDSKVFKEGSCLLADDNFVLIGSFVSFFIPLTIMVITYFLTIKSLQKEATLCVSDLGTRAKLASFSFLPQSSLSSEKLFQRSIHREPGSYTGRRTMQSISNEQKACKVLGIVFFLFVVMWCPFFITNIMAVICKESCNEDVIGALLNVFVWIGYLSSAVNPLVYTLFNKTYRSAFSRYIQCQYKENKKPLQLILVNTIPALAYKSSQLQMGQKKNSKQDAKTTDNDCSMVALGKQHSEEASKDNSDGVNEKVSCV
# In short: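 Human cortex membranes, cell-free radioligand binding; filter-based scintillation read 1.5 h after dosing. Duplicate screen at 25 uM first; displacement of specific binding (loss of signal) versus DMSO.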
# [5] = test system: guinea pig Leukotriene B4 Receptor (LTB4), gene 100379538; assay: NVS_GPCR_gLTB4: NovaScreen (NVS) G Protein-Coupled Receptor Assay for guinea pig Leukotriene B4 Receptor (LTB4) (AID 2283247)
# In short: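 Radioligand displacement on guinea pig spleen membranes, filter-based scintillation counting 2 h after dosing. Primary duplicate single point at 25 uM; hits over threshold (e.g. 30% inhibition) run in concentration-response up to 50 uM, DMSO baseline.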
# [6] = biological target: human Adenosine A2a Receptor (AdoRA2a), ADORA2A (gene 135) (UniProt P29274); assay: NVS_GPCR_hAdoRA2a: NovaScreen (NVS) G Protein-Coupled Receptor Assay for human Adenosine A2a Receptor (AdoRA2a) (AID 2283256)
# human Adenosine A2a Receptor (AdoRA2a), ADORA2A (gene 135), sequence (P29274 whole entry, looked up): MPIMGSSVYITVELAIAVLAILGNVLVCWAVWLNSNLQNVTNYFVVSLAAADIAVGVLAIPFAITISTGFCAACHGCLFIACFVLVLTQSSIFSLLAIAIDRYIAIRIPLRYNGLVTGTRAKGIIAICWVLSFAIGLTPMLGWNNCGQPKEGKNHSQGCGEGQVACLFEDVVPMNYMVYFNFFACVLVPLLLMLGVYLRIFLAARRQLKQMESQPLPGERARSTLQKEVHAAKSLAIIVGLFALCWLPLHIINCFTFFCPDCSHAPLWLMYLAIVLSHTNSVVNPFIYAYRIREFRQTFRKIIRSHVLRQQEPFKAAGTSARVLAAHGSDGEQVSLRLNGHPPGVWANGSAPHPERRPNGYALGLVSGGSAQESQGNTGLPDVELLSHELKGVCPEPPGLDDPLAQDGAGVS
# In short: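 Radioligand displacement on HEK293-derived membrane protein, cell-free; filter-based scintillation counting 1.5 hours after dosing, loss of signal vs DMSO. Single-point duplicate screen at 25 uM, actives retested in concentration series.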
# [7] = biological target: guinea pig Leukotriene D4 Receptor (LTD4), CYSLTR1 (gene 100135514) (UniProt Q2NNR5); assay: NVS_GPCR_gLTD4: NovaScreen (NVS) G Protein-Coupled Receptor Assay for guinea pig Leukotriene D4 Receptor (LTD4) (AID 2283248)
# guinea pig Leukotriene D4 Receptor (LTD4), CYSLTR1 (gene 100135514), sequence (Q2NNR5 whole entry, looked up): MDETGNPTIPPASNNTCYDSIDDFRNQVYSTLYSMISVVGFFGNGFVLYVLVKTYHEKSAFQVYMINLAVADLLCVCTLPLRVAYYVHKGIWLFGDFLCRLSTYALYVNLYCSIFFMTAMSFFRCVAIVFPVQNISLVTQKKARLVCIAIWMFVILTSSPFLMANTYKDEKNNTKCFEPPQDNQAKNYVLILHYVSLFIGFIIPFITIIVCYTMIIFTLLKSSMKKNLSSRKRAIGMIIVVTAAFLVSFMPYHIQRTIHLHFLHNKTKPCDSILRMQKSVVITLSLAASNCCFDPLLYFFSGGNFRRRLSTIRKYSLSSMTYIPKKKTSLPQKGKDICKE
# In short: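 Radioligand displacement on guinea pig lung membranes, 1 h incubation, filtration and scintillation counting; DMSO as negative control. Duplicate 25 uM primary screen, then singleton concentration-response up to 50 uM.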
# [8] = biological target: human Serotonin, 5-Hydroxytryptamine Receptor 5A (5HT5A), HTR5A (gene 3361) (UniProt P47898); assay: NVS_GPCR_h5HT5A: NovaScreen (NVS) G Protein-Coupled Receptor Assay for human Serotonin, 5-Hydroxytryptamine Receptor 5A (5HT5A) (AID 2283251)
# human Serotonin, 5-Hydroxytryptamine Receptor 5A (5HT5A), HTR5A (gene 3361), sequence (P47898 whole entry, looked up): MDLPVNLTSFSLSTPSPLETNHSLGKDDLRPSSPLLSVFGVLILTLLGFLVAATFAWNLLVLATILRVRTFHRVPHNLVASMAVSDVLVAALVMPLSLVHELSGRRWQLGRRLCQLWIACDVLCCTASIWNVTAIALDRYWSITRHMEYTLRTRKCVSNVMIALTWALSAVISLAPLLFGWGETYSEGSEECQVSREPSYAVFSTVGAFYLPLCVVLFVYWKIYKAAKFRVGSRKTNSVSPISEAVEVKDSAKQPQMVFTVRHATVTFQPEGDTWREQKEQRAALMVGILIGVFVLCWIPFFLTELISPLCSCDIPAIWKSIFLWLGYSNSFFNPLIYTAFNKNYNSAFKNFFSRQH
# In short: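 Cell-free radioligand displacement binding on HEK293-derived membrane protein, 1 h incubation, filter-based scintillation counting. Primary screen in duplicate at 25 uM, actives followed in concentration series; loss of signal fitted versus DMSO.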
# [9] = biological target: human Adrenergic, Beta 1 Receptor (Adrb1), ADRB1 (gene 153) (UniProt P08588); assay: NVS_GPCR_hAdrb1: NovaScreen (NVS) G Protein-Coupled Receptor Assay for human Adrenergic, Beta 1 Receptor (Adrb1) (AID 2283258)
# human Adrenergic, Beta 1 Receptor (Adrb1), ADRB1 (gene 153), sequence (P08588 whole entry, looked up): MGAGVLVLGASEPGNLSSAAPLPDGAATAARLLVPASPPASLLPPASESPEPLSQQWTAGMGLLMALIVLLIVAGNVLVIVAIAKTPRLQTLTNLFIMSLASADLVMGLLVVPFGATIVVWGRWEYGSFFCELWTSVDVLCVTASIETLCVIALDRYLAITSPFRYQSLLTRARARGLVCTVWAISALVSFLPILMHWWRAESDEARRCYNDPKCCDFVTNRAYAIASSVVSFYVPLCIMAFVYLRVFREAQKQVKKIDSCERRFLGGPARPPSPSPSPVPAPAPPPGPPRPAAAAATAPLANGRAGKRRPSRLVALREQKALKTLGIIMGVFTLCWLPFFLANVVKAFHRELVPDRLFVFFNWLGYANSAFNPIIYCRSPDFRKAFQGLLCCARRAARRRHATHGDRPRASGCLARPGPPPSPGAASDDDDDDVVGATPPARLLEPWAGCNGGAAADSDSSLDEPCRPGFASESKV
# In short: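 Cell-free radioligand displacement on receptor from human neuroepithelioma cells; 2 h after dosing, filter-based scintillation counting. Primary screen in duplicate at 25 uM, actives retested in concentration series; loss of signal vs DMSO baseline.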
# [10] = biological target: human Serotonin, 5-Hydroxytryptamine Receptor 7 (5HT7), HTR7 (gene 3363) (UniProt P34969); assay: NVS_GPCR_h5HT7: NovaScreen (NVS) G Protein-Coupled Receptor Assay for human Serotonin, 5-Hydroxytryptamine Receptor 7 (5HT7) (AID 2283255);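 note: hits reduce specific radioligand binding relative to DMSO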
# human Serotonin, 5-Hydroxytryptamine Receptor 7 (5HT7), HTR7 (gene 3363), sequence (P34969 whole entry, looked up): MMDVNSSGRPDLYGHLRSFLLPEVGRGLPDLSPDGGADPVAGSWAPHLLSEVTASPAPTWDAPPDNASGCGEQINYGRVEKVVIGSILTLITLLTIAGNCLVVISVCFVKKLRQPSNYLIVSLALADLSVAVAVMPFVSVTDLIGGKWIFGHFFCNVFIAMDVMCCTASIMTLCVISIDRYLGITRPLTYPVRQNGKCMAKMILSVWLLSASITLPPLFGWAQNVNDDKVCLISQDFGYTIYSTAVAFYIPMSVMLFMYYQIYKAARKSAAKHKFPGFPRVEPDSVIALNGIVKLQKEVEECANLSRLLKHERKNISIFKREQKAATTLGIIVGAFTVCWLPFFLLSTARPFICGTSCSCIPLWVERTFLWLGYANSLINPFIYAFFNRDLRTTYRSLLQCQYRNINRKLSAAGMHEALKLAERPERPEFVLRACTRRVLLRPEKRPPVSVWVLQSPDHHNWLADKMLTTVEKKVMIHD
# In short: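 Radioligand displacement on membranes from CHO cells expressing human 5HT7, 1 h incubation, filter-based scintillation counting. Primary screen used a single 25 uM concentration in duplicate; actives were followed up in concentration series.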
smiles,measurement,setting,value
N#CCCC(Br)(C#N)CBr (stereo not given),outcome,[1],inactive
CC(C)(C)c1ccccc1O,outcome,[2],inactive
CCOP(=O)(OCC)OC(=CCl)c1ccc(Cl)cc1Cl,AC50,[1],18.3 µM (active)
same,outcome,[3],inactive
CC(C)O.CC(C)O.OCCN(CCO)CCO.OCCN(CCO)CCO.[Ti],outcome,[4],inactive
Cc1ccccc1OP(=O)(Oc1ccccc1C)Oc1ccccc1C,outcome,[3],inactive
Oc1c(Cl)cc(Cl)cc1Cl,outcome,[5],inactive
Cc1cc(C(C)(C)c2ccc(O)c(C)c2)ccc1O,AC50,[3],8.39 µM (active)
same,outcome,[6],inactive
CCCCOC(C)=O,outcome,[7],inactive
same,outcome,[3],inactive
CCN(N=O)C(N)=O,outcome,[7],inactive
CCOC(=O)CC(=O)CCl,outcome,[7],inactive
O=C1C=CC(=O)c2ccccc21,AC50,[1],37.8 µM (active)
O=C(O)C1(c2ccc3c(c2)OC[C@H](Cc2ccc(-c4ccccc4)cc2)[C@H]3O)CCCC1,AC50,[5],0.00229 µM (active)
same,outcome,[7],inactive
same,outcome,[8],inactive
same,AC50,[9],25 µM (active)
[Cl][Sn]([c]1ccccc1)([c]1ccccc1)[c]1ccccc1,outcome,[6],inactive
O=C1C[C@@H]2OCC=C3CN4CC[C@]56c7ccccc7N1[C@H]5[C@H]2[C@H]3C[C@H]46,outcome,[1],inactive
Nc1c(Oc2ccccc2)cc(O)c2c1C(=O)c1ccccc1C2=O,outcome,[1],inactive
Cc1cccc(OP(=O)(Oc2cccc(C)c2)Oc2cccc(C)c2)c1,outcome,[6],inactive
CCCCCCCCCCCCc1cccc(S(=O)(=O)O)c1,AC50,[5],10.5 µM (active)
same,AC50,[7],22.5 µM (active)
same,AC50,[8],13.7 µM (active)
same,AC50,[10],14.3 µM (active)
same,AC50,[9],9.54 µM (active)
O=c1oc2ccccc2c(O)c1C(CC(O)c1ccc(-c2ccc(Br)cc2)cc1)c1ccccc1 (stereo not given),AC50,[7],9.92 µM (active)
same,outcome,[1],inactive
same,AC50,[3],23.9 µM (active)
